According to PubChem BioAssay (NCATS):
Records with an inconclusive call do not appear. Unmarked numbers belong to inactive results. Calls of active or inactive are those of the source. Calls come from the whole dose curve; as a rule, active = well fitted inhibition curve with a large enough effect; inconclusive = small, poorly fitted or top-dose-only effect; inactive = no such curve, though single readings can be large or run the other way. Where a SMILES comes first, the peptide text is derived from it. [ ]: non-standard residue; d: D form. PhLac = O=C(O)[CH](O)Cc1ccccc1; NMeV = CN[CH](C(=O)O)C(C)C

System: Zika virus NS2B-NS3 protease (unlinked complex)
Assay: Primary screen GU Rhodamine qHTS for Zika virus inhibitors: Unlinked NS2B-NS3 protease assay (AID 1347159); note: nearly all actives have a fitted effect of over 60% in size
Conditions: Recombinant ZIKV NS2B-NS3 protease, Rhodamine110 substrate fluorescence; series mostly up to 107 µM; activity change, negative = inhibition: at the top concentration
How it was run: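 Enzyme 25 nM in Tris-HCl pH 8.0 + 0.01% Tween 20; compounds up to 114 microM, 15 min RT dark; + Rhod110 substrate 1.5 microM; read t0 and 15 min; delta fluorescence → % inhibition → 4-parameter Hill fit.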
% is set by controls: 0 for no effect and ±100 for the full control effect; potency is the fitted concentration of half-maximal effect.

Structure (SMILES)	activity change, negative = inhibition	Potency
COC(=O)[C@H](OC(C)=O)[C@H]1C(C)(C)C(=O)[C@H]2CC3=C4CC(=O)O[C@@H](c5ccoc5)[C@]4(C)CCC3[C@@]1(C)C2=O (stereo partly specified)	-13.3% [at 57.1 µM]	
COc1cc(-c2cccc(O)c2)cc2c1OCO2		35.5 µM (active)
O=C(/C=C/c1ccccc1)OCC1=CC[C@@H]2C(C(=O)O)=CO[C@@H](O[C@@H]3O[C@H](CO)[C@@H](O)[C@H](O)[C@H]3O)[C@H]12	-4.86% [at 57.1 µM]	
CC(C)C(C(=O)N1CCCC1C(=O)O)N(C)C(=O)C(O)Cc1ccccc1 (stereo unspecified) (H-[PhLac]-[NMeV]-Pro-OH; configuration not given here)	7.19%	
C[C@@H]1O[C@@H](OC[C@H]2O[C@@H](OCC3CCC4CC3C4(C)C)[C@H](O)[C@@H](O)[C@@H]2O)[C@H](O)[C@H](O)[C@H]1O (stereo partly specified)	-24.3% [at 57.1 µM]	
OC[C@H]1O[C@@H](Oc2cc(O)cc(-c3cc4ccc(O)cc4o3)c2)[C@H](O)[C@@H](O)[C@@H]1O	-6.93% [at 57.1 µM]	
CC(/C=C/C1(O)C(C)(C)CC(O)CC1(C)O)OC1OC(CO)C(O)C(O)C1O (stereo unspecified)	8.33% [at 57.1 µM]	
C[C@H]1[C@H](C)CC[C@]2(C(=O)O)CC[C@]3(C)C(=CC[C@@H]4[C@@]5(C)C[C@@H](O)[C@H](O)[C@@](C)(CO)[C@@H]5CC[C@]43C)[C@H]12	2.82%	
c1ccc(Cc2ncc3c(n2)CCNCC3)cc1	29.8%	
C/C=C(/C)C(=O)O[C@H]1C=C(C)C[C@H](OC(=O)c2ccc(O)cc2)C2[C@](O)(C(C)C)CC[C@@]21C (stereo partly specified)	8.86% [at 32.5 µM]	
Cc1cc(Nc2ncc(Cl)c(Nc3ccccc3S(=O)(=O)C(C)C)n2)c(OC(C)C)cc1C1CCNCC1	39.4%	
